Bioassay records: PubChem, National Center for Advancing Translational Sciences (NCATS)
POLK inh – blocks human DNA polymerase kappa activity. 0.53% of 400,000 active. AID 588579. purified Pol kappa, fluorescent DNA synthesis assay, 10 min. Potency, µM (doses to about 107 µM), most hits filed as inhibitors
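Kinetic fluorescence readout at 0 and 10 min followed reaction start with substrate at 50 nM final. Beforehand, enzyme (10 nM Pol kappa) stood 15 min with compound at room temperature; buffer-only wells were negative controls.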
POLB inh – blocks human DNA polymerase beta activity; P06746; Pol beta primer extension/strand displacement, fluorescence kinetic; Potency, µM (top dose mostly 114 µM), actives largely listed as inhibitors; 1.3% of 340,000 active; AID 485314
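Kinetic readout of DNA synthesis with strand displacement by Pol beta. Compound and 10 nM enzyme sit 15 min at room temperature; 50 nM substrate starts the reaction, read immediately and at 10 min.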
POLH inh – blocks human DNA polymerase eta activity | Q9Y253 | recombinant Pol eta, fluorescent DNA replication assay | Potency, µM (series often up to 114 µM), hits mostly inhibitors | 1.2% of 390,000 active
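Pol eta at 10 nM preincubated with compounds 15 min at room temperature; reaction started with fluorescent substrate (50 nM final) and read kinetically at 0 and 10 min.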
FEN1 inhibitor – inhibitors of human flap endonuclease 1. Recombinant FEN1 flap cleavage, fluorescence, 15 min. Potency, µM (titrated, usually from 114 µM), usual class: inhibitors. 0.35% of 390,000 active; also: nearly all actives have a fitted effect of over 65% in size
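Reaction started by adding substrate (50 nM final) to 10 nM enzyme after 15 min room-temperature compound preincubation. Reads at 0 and 15 min, with data normalized and fitted to a four-parameter Hill equation.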
POLI inh – blocks human DNA polymerase iota activity; Q9UNA4; Pol iota fluorescent replication assay, 10 min; Potency, µM (titrated, usually from 115 µM), usual class: inhibitors; 1% of 390,000 active; AID 588590
Target sequence (Q9UNA4 whole entry, looked up): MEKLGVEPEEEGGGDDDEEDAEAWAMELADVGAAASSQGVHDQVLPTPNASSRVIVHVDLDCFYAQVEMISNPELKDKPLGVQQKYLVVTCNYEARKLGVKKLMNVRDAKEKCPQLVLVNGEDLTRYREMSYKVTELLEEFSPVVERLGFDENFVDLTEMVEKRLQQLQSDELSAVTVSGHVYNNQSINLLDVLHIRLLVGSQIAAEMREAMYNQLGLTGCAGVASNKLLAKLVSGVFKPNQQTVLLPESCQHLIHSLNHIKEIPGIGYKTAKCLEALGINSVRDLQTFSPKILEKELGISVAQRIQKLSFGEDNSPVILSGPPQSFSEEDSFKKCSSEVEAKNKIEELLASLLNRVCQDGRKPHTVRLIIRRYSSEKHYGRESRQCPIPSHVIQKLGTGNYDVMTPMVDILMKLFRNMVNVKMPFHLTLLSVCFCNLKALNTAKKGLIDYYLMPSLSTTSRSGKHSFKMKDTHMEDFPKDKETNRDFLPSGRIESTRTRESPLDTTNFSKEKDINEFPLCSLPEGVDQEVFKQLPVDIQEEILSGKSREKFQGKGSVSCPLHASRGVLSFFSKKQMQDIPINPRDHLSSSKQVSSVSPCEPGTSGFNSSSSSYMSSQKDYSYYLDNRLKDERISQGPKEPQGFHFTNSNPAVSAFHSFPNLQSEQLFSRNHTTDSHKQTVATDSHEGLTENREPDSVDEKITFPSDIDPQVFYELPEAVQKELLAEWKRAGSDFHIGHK
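Fluorescent replication assay read twice, at 0 min and 10 min after adding 50 nM (final) substrate. Enzyme (10 nM) and compounds were first incubated 15 min at room temperature; enzyme-free buffer wells were negative controls.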
WRN helicase inh – WRN helicase (human) inhibition. Potency, µM (top dose mostly 114 µM), actives largely listed as inhibitors. AID 651768. WRN helicase unwinding, fluorescent forked duplex, kinetic. Q14191. 0.46% of 360,000 active; also: nearly all actives have a fitted effect of over 55% in size
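Fluorescence dequenching readout, ex 525 nm/em 598 nm, kinetic mode: forked duplex DNA (100 nM final) with adjacent fluorophore and quencher unwound by WRN (20 nM final) with 2 mM ATP. Compound preincubation 15 min, room temperature.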
Of the large screens only hits and unclear results are named; the others gave an inactive call; ! = a repeat was not active. An excerpt weighted towards active compounds, which were near 2.4% of everything screened. Calls follow the shape of the dose curve; as a rule, active = well fitted curve in the direction sought with a large enough effect; inconclusive = small, poorly fitted or top-dose-only effect, or another doubt; inactive = no such curve, though single readings can be large; an effect the other way counts as inactive or inconclusive.

CN1CCN(c2ncnc3c2ncn3[C@H]2CN(Cc3cccs3)C[C@@H](CO)O2)CC1	none (no result: POLK inh, POLB inh, POLH inh, FEN1 inhibitor, POLI inh)
Cn1c(=O)[nH]c2cc(-c3noc(-c4ccc(Br)cc4)n3)ccc21	none (no result: WRN helicase inh)
COc1ccc(OC)c(NC(=O)c2nnn(CC(=O)Nc3ccc4c(c3)OCO4)c2N)c1	POLB inh inconclusive, POLH inh 16µM
COc1ccc(/C=C2\SC(N)=NC2=O)cc1	none
O=C(O)COc1ccccc1/C=N/NC(=O)CSc1nc2ccccc2n1Cc1ccccc1Cl	POLB inh 79µM, POLI inh inconclusive
Cc1[nH]nc2c1C(c1ccc(F)cc1)C(C#N)=C(N)O2 (configuration not stated)	none
Cc1ccc(S(=O)(=O)N2CC=C(c3c(C)n(C)c4ccccc34)CC2)cc1	WRN helicase inh 79µM
Cc1cc(NS(=O)(=O)c2ccc(NC(=O)C(F)(F)F)cc2)nc(C)n1	POLB inh 56µM
CCOc1ccc(NC(=O)NNC(=O)c2ccc(CC)s2)cc1	POLB inh 79.4µM, POLI inh inconclusive
COc1ccc(S(=O)(=O)NC(=O)C2(C)CCN2C(=O)C2(c3ccccc3)CCCC2)cc1 (configuration not stated)	none (no result: POLK inh, POLB inh, POLH inh, FEN1 inhibitor, POLI inh)
O=C(NCCC1=CCCCC1)C(=O)NCc1ccccc1	none
CCc1cc2cc3c(cc2nc1SCC(=O)Nc1nccs1)OCO3	POLI inh 71µM
Cc1cccc(N2CCN(C(=O)c3ccc4c(c3)N(Cc3cccc(Cl)c3)C(=O)c3ccccc3S4=O)CC2)c1C (configuration not stated)	none (no result: WRN helicase inh)
COc1ccc(/C=N/NC(=O)c2cc(C34CC5CC(CC(C5)C3)C4)[nH]n2)cc1O	none
O=c1cc(NCc2ccco2)[nH]c(=O)n1-c1ccc(Br)cc1	POLK inh inconclusive, POLH inh inconclusive, POLI inh 50µM
O=C(Nc1cnn(Cc2ccc(F)cc2)c1)c1cnccn1	none
CC(NC(=O)COC(=O)c1cc([N+](=O)[O-])ccc1N1CCOCC1)c1ccc(F)cc1 (configuration not stated)	POLK inh inconclusive, POLH inh 56µM, POLI inh inconclusive (no result: POLB inh)
CC(=O)Nc1cccc(NC(=O)Cc2cccs2)c1	POLH inh 35µM, POLI inh inconclusive
CC(C)CN1CCC(=O)N([C@H](COc2ccccc2)Cc2ccccc2)CC1	POLI inh 89µM!
C=CCn1c(C)cc(C(=O)COC(=O)c2ccc3c(c2)NC(=O)CS3)c1C	POLK inh inconclusive, POLB inh 39.8µM, POLH inh inconclusive, POLI inh inconclusive
CCOC(=O)c1sc(N2N=C(C)C(N=Nc3cccc(C)c3)C2=O)nc1C (configuration not stated)	POLK inh 89.1µM, POLB inh inconclusive, POLH inh 39.8µM, POLI inh 50.1µM
COC/C=C/C1=CC2=CC(=O)C(C)(OC(=O)c3cnc4ccccc4n3)C(=O)C2=CN1C1CC1 (configuration not stated)	POLH inh inconclusive, FEN1 inhibitor inconclusive, POLI inh inconclusive (no result: POLB inh)
Cc1nn(CC(=O)N(C)Cc2ccc(F)cc2)c(C)c1[N+](=O)[O-]	POLB inh 0.18µM
CCCCCCn1c(=O)[nH]c2nc3cc(N)ccc3nc2c1=O	POLB inh 10µM
CCOC(=O)c1cc2c(=O)n3ccccc3nc2n(Cc2ccco2)c1=NC(=O)c1ccc(OC)cc1	POLK inh inconclusive, FEN1 inhibitor 79µM!, POLI inh 22µM!
Cc1coc2c(C)c3oc(=O)c(CCC(=O)N[C@@H](C)C(=O)N[C@@H](Cc4ccccc4)C(=O)O)c(C)c3cc12	POLK inh inconclusive, POLB inh inconclusive, POLH inh 28µM
CCCCCNC(=O)c1ccc2c(=O)n(CCOC)c(=O)[nH]c2c1	none
COC(=O)c1cc2oc3ccccc3c2n1Cc1nc(-c2cccc(C)c2)oc1C	none (no result: WRN helicase inh)
CCc1ccc(CNC(=O)C2CCCN(c3nnc(C)c4c(C)n(-c5ccccc5)nc34)C2)cc1 (configuration not stated)	POLB inh 50µM!, POLH inh inconclusive
Cc1ccc(S(=O)(=O)/N=C2\C=C(Nc3cccc(C(=O)O)c3)C(=O)c3ccccc32)c(C)c1	POLB inh inconclusive, POLH inh 22.4µM, FEN1 inhibitor 70.8µM, POLI inh 5.01µM, WRN helicase inh inconclusive
COC(=O)c1ccc(COc2ccc(/C=C(\C#N)c3nc4ccccc4[nH]3)cc2OC)o1	POLB inh 8.9µM, POLH inh inconclusive, WRN helicase inh inconclusive
CCOc1ccc(S(=O)(=O)NCc2cccnc2)cc1NC(=O)c1ccccc1	none (no result: POLB inh)
C=CCn1c(=O)c(CCC(=O)Nc2ccc(N3CCOCC3)cc2)nc2cc(C(F)(F)F)ccc21	POLK inh inconclusive, POLH inh 79.4µM, POLI inh inconclusive
CC(C)(C)c1ccc(C(=O)Nc2ccc(C(=O)OCc3cc(=O)n4ccsc4n3)cc2)cc1	none (no result: WRN helicase inh)
CC(=O)C1(O)Cc2c(O)c3c(c(O)c2C(OC2CC(N)C(O)C(C)O2)C1)C(=O)c1c(O)cccc1C3=O (configuration not stated)	POLK inh 7.1µM, FEN1 inhibitor inconclusive, POLI inh inconclusive (no result: POLB inh, POLH inh, WRN helicase inh)
Cc1ccc(C(C[N+](=O)[O-])Sc2ccc(N)cc2)cc1 (configuration not stated)	WRN helicase inh 44.7µM
COc1cccc2c1C(=O)c1c(O)c3c(c(O)c1C2=O)C[C@@](O)(C(=O)CO)C[C@@H]3O[C@H]1C[C@H](N)[C@H](O)[C@H](C)O1	POLK inh 27µM!, POLB inh 8.9µM, POLH inh 45µM, WRN helicase inh 56µM
CCN(CC)C(=O)Nc1cnc2ccccc2c1	POLB inh inconclusive
CC1=NOC(=O)/C1=C\c1ccc(-c2cc(Cl)ccc2Cl)o1	WRN helicase inh inconclusive
O=C(NCCc1ccc(F)cc1)c1ccc(Cl)c(S(=O)(=O)N2CCOCC2)c1	POLH inh 44.7µM, POLI inh inconclusive (no result: POLB inh)
O=c1c2c3c(sc2nnn1CCCCOc1ccc(Cl)cc1)CCCC3	none (no result: POLH inh, WRN helicase inh)
Cc1cc(C)c2oc(-c3ccc(C)c(NC(=S)NC(=O)/C=C/c4ccco4)c3)nc2c1	POLB inh 20µM, POLH inh inconclusive
CC(C)c1ccc(NC(=O)CN2C(=O)COc3ccc(S(=O)(=O)Nc4ccccc4)cc32)cc1	POLB inh inconclusive (no result: WRN helicase inh)
CCn1c(C)c(C)c2cc(C(=O)NCCc3cc(OC)c(OC)c(OC)c3)ccc21	none (no result: WRN helicase inh)
COc1ccc(/C=C/c2sc3ccccc3[n+]2CCCCI)cc1OC	POLI inh inconclusive (no result: POLB inh, POLH inh, WRN helicase inh)
COc1ccc(/C=N/NC(=O)CCC(=O)Nc2ccccc2)cc1OC	POLB inh inconclusive, POLI inh inconclusive
CC1CC2(C)Oc3ccccc3C3OCC1(COC(=O)Nc1ccccc1)C(C)C32 (configuration not stated)	none (no result: POLB inh, POLH inh, FEN1 inhibitor, POLI inh, WRN helicase inh)
COc1ccccc1NC(=O)Cn1c(=O)n(-c2ccccc2Cl)c(=O)c2sc3ccccc3c21	none (no result: WRN helicase inh)
COC(=O)c1ccc(OC(=O)c2cccnc2SC)cc1	none
COCCCN(C(=O)c1cc2c(s1)CCC2)c1c(N)n(Cc2ccccc2)c(=O)[nH]c1=O	POLK inh inconclusive, POLB inh 13µM, POLH inh inconclusive, POLI inh 32µM, WRN helicase inh inconclusive
